# Measured values as given in article PMC11062922 (Nature Chemical Biology, 2023).
# Where two headings read alike, the source gives them in different places.
# Assays:
# Parameters in all cases: species or system human, MV4-11 + K-562 + COLO205 + SK-N-BE2 + OVCAR-8
# CSK = conditions: read-out: apparent Kd, compound concentrations: 100 nM and 1000 nM (sheet 'Samples'), n = 1
# DDR1 = conditions: read-out: apparent Kd, n = 1
# EGFR = conditions: read-out: apparent Kd, compound concentrations: 100 nM and 1000 nM (sheet 'Samples'), n = 1
# FRK = conditions: read-out: apparent Kd, compound concentrations: 100 nM and 1000 nM (sheet 'Samples'), n = 1
# LYN = conditions: read-out: apparent Kd, compound concentrations: 100 nM and 1000 nM (sheet 'Samples'), n = 1
# SRC = conditions: read-out: apparent Kd, compound concentrations: 100 nM and 1000 nM (sheet 'Samples'), n = 1
# CDK16 = conditions: read-out: apparent Kd, compound concentrations: 100 nM and 1000 nM (sheet 'Samples'), n = 1
# CDKL5 = conditions: read-out: apparent Kd, compound concentrations: 100 nM and 1000 nM (sheet 'Samples'), n = 1
# AURKB = conditions: read-out: apparent Kd, n = 1
# GSK3A = conditions: read-out: apparent Kd; compound concentrations:100 nM and 1000 nM (sheet 'Samples'); n = 1
# GSK3B = conditions: read-out: apparent Kd; compound concentrations:100 nM and 1000 nM (sheet 'Samples'); n = 1
# EPHA1 = conditions: read-out: apparent Kd, compound concentrations: 100 nM and 1000 nM (sheet 'Samples'), n = 1
# AKT2 = conditions: read-out: apparent Kd; compound concentrations: 100 nM and 1000 nM (sheet 'Samples'), CATDS: 0.123001791308401; n = 1
# FLT3 = conditions: read-out: apparent Kd; compound concentrations: 100 nM and 1000 nM (sheet 'Samples'), CATDS: 5.7646545219248203E-2; n = 1
# ACAD11 = conditions: read-out: apparent Kd; compound concentrations:100 nM and 1000 nM (sheet 'Samples'); n = 1
# ACVR1B = conditions: read-out: apparent Kd, n = 1
# SIK2 = conditions: read-out: apparent Kd, n = 1
# MAPK14 = conditions: read-out: apparent Kd, n = 1
# [1] = compound concentrations:100 nM and 1000 nM (sheet 'Samples')
smiles,measurement,setting,value
CN1CCc2ccc(Nc3nccc(-c4c(-c5cccc(NC(=O)c6c(F)cccc6F)c5)nc5ccccn45)n3)cc2C1.Cl [GSK1010829B],potency estimated from few doses,CSK; CATDS: 3.4286589805654001E-2,1380 nM
same,potency estimated from few doses,"DDR1; compound concentrations: 100 nM and 1000 nM (sheet 'Samples'), CATDS: 3.8396909039531198E-2",1010 nM
same,potency estimated from few doses,EGFR; CATDS: 3.29518195590447E-2,1570 nM
same,potency estimated from few doses,FRK; CATDS: 4.3093308654231798E-2,770 nM
same,potency estimated from few doses,LYN; CATDS: 6.0028262979631E-2,403 nM
same,potency estimated from few doses,SRC; CATDS: 5.29363400907749E-2,505 nM
CC(=O)N1CCN(c2ccc(Nc3nccc(-c4sc(C(C)C)nc4-c4cccc(NS(=O)(=O)c5ccccc5)c4)n3)cn2)CC1 [GSK1645872A],potency estimated from few doses,CDK16; CATDS: 3.8372919727344801E-2,431 nM
same,potency estimated from few doses,CDKL5; CATDS: 2.2966868813045101E-2,1680 nM
same,potency estimated from few doses,EGFR; CATDS: 3.0506753540730399E-2,710 nM
NS(=O)(=O)CCc1cccc(Nc2nccc(-c3c(-c4cccc(NC(=O)c5c(F)cccc5F)c4)nn4ccccc34)n2)c1 [GSK336735A],potency estimated from few doses,"AURKB; compound concentrations: 100 nM and 1000 nM (sheet 'Samples'), CATDS: 5.6735057475689701E-2",1260 nM
same,potency estimated from few doses,CSK; CATDS: 5.7355343721703998E-2,1220 nM
same,potency estimated from few doses,"DDR1; compound concentrations: 100 nM and 1000 nM (sheet 'Samples'), CATDS: 5.2826618660154298E-2",1570 nM
same,potency estimated from few doses,EGFR; CATDS: 5.3399275908321601E-2,1520 nM
same,potency estimated from few doses,LYN; CATDS: 7.1175193729883096E-2,720 nM
COc1cc2ncn(-c3cc(OCCCc4ccccc4)c(C(N)=O)s3)c2cc1OC [GSK205189A],potency estimated from few doses,GSK3A,575 nM
same,potency estimated from few doses,GSK3B,1110 nM
CC(=O)N1CCN(c2ccc(Nc3nccc(-c4sc(C(C)C)nc4-c4cccc(NS(=O)(=O)c5cccc(Cl)c5)c4)n3)cn2)CC1 [GSK1660437A],potency estimated from few doses,CDK16; CATDS: 4.5005275972449597E-2,1070 nM
same,potency estimated from few doses,CSK; CATDS: 5.27130468240418E-2,741 nM
CC(C)c1nc(-c2cccc(NS(=O)(=O)c3c(F)cccc3F)c2F)c(-c2ccnc(Nc3ccc(N4CCOCC4)nc3)n2)s1 [GSK2008607A],potency estimated from few doses,CDK16; CATDS: 3.1735932444665597E-2,424 nM
same,potency estimated from few doses,CDKL5; CATDS: 1.9051705210026099E-2,1650 nM
same,potency estimated from few doses,CSK; CATDS: 4.1008032947333198E-2,262 nM
same,potency estimated from few doses,EPHA1; CATDS: 2.5663443213215401E-2,679 nM
same,potency estimated from few doses,LYN; CATDS: 2.5134529621639101E-2,715 nM
CN1CCN(Cc2cccc(-c3ccc4c(Nc5ccc(Oc6ccccc6)cc5)ccnc4c3)c2)CC1 [GW578342X],potency estimated from few doses,SRC; CATDS: 9.2821429290207799E-2,825 nM
Cn1cc(-c2ccc3c(c2)CCN3C(=O)Cc2cc(F)cc(C(F)(F)F)c2)c2c(N)ncnc21 [GSK2635225A],potency estimated from few doses,AKT2,1850 nM
Cn1cc(-c2cnc(N)c3c(-c4ccc5c(c4)CCN5C(=O)Cc4ccccc4)csc23)cn1 [GSK2593074A],potency estimated from few doses,AURKB; [1],692 nM
CN1CCN(Cc2ccc(-c3ccc4c(Nc5ccc(Oc6ccccn6)cc5)ccnc4c3)o2)CC1 [GW567140X],potency estimated from few doses,EGFR; CATDS: 3.6910458353503803E-2,1180 nM
same,potency estimated from few doses,EPHA1; CATDS: 4.2699834629257603E-2,760 nM
same,potency estimated from few doses,FLT3,368 nM
same,potency estimated from few doses,FRK; CATDS: 3.6217931786021701E-2,1260 nM
same,potency estimated from few doses,LYN; CATDS: 3.5611600643533602E-2,1330 nM
same,potency estimated from few doses,SRC; CATDS: 4.7577990075445997E-2,573 nM
COc1cc2ncn(-c3cc(OCc4ccncc4)c(C(N)=O)s3)c2cc1OC [GSK336313A],potency estimated from few doses,ACAD11,1400 nM
CC(C)c1nc(-c2cccc(NS(=O)(=O)c3c(F)cccc3F)c2)c(-c2ccnc(Nc3ccc(N4CCOCC4)nc3)n2)s1.Cl [GSK1723980B],potency estimated from few doses,"ACVR1B; compound concentrations: 100 nM and 1000 nM (sheet 'Samples'), CATDS: 1.87484218332362E-2",614 nM
same,potency estimated from few doses,CDK16; CATDS: 2.4648897890500801E-2,294 nM
same,potency estimated from few doses,CDKL5; CATDS: 1.7066760873740601E-2,848 nM
same,potency estimated from few doses,CSK; CATDS: 4.9145326105273501E-2,81.6 nM
same,potency estimated from few doses,EGFR; CATDS: 1.4688482058743299E-2,1660 nM
same,potency estimated from few doses,EPHA1; CATDS: 2.59841988169222E-2,261 nM
same,potency estimated from few doses,FRK; CATDS: 1.9563018152501301E-2,538 nM
same,potency estimated from few doses,LYN; CATDS: 2.8217143003072001E-2,219 nM
same,potency estimated from few doses,"SIK2; compound concentrations: 100 nM and 1000 nM (sheet 'Samples'), CATDS: 1.4802843404643599E-2",1590 nM
same,potency estimated from few doses,SRC; CATDS: 2.25730576079274E-2,364 nM
Cl.Cn1c(=O)c(Cc2ccc(F)cc2F)cc2cnc(NC3CCOCC3)nc21 [RO3308757-001],potency estimated from few doses,GSK3A,484 nM
same,potency estimated from few doses,GSK3B,745 nM
same,potency estimated from few doses,MAPK14; [1],442 nM
same,potency estimated from few doses,SIK2; [1],812 nM
Fc1ccc(-c2c(-c3ccncc3)[nH]c3nccnc23)cc1 [RO1155697-000],potency estimated from few doses,ACAD11,1300 nM
same,potency estimated from few doses,ACVR1B; [1],711 nM
same,potency estimated from few doses,DDR1; [1],1010 nM
same,potency estimated from few doses,"MAPK14; compound concentrations: 100 nM and 1000 nM (sheet 'Samples'), CATDS: 5.8125054995699497E-2",449 nM
